An excerpt weighted towards active compounds, which were near 17% of everything screened.
TDP1 cell noCPT: qHTS for Inhibitors of human tyrosyl-DNA phosphodiesterase 1 (TDP1): qHTS in cells in absence of CPT; DT40 Tdp1-/- hTDP1 cells, no CPT, ATP luminescence, 48 h; Potency, µM (top dose mostly 46.2 µM), without a hit: at the top dose activity change, negative = growth inhibition, most hits filed as inhibitors; actives 15% (n = 420,000); AID 686978, 2013; note: % is set by controls: 0 for no effect and ±100 for the full control effect; nearly all actives have a fitted effect of over 55% in size
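Growth of hTDP1-complemented DT40 Tdp1-knockout cells is measured by ATP luminescence after at least 48 hr compound exposure at 37 °C, with DMSO substituting for the 20 nM CPT used in the parallel screen.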
HT1080 IDH1KD tx: HT-1080 IDH1 knockdown cell toxicity (counter line) | HT-1080 IDH1 knockdown viability, ATP luminescence, 48 h | actives 2% (n = 360,000) | Potency, µM (titrated, usually from 46.1 µM), for the others: at the highest dose activity, negative = toxicity, hits mostly cytotoxic | AID 686971;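 note: 0% = DMSO wells and -100% = cell-free medium wells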
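In this qHTS, HT-1080 cells depleted of IDH1 are exposed for 48 h at 37 °C to compound titrations. Toxicity is scored from CellTiter-Glo luminescence, with DMSO as full viability and medium alone as none.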
TDP1 cell CPT: DT40-hTDP1 cell growth loss with CPT. chicken DT40 Tdp1-/-;hTDP1 cells + 20 nM CPT, ATP luminescence, 48 h. Potency, µM (titrated, usually from 46.2 µM), for the others: at the top dose activity change, negative = growth inhibition, actives largely listed as inhibitors. actives 12% (n = 420,000); note: % is set by controls: 0 for no effect and ±100 for the full control effect; nearly all actives have a fitted effect of over 55% in size
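Chicken DT40 Tdp1-/- cells stably complemented with human TDP1 were seeded at 400 cells/well in medium containing 20 nM camptothecin, exposed to pin-transferred compounds, and grown at 37 °C for at least 48 hr. Viability was read as ATP luminescence.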
TGFb inhibitor: TGF-b pathway inhibition; AID 588855; actives 1.2% (n = 410,000); HepG2 CAGA-GFP TGF-b/SMAD3 reporter, GFP fluorescence, 18 h; TGF-beta stimulated, 500 pg/mL final; Potency, µM (titrated, usually from 46.1 µM), for inactives: at the top dose activity, negative = inhibition, most hits filed as inhibitors; note: % is set by controls: 0 for no effect and ±100 for the full control effect; nearly all actives have a fitted effect of over 65% in size
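HEPG2 CAGA-GFP, 1000 cells/well; 2 h settle, 37 C; cpd via pin tool; TGF-b 500 pg/mL final; 18 h, 37 C; GFP imaging ex488/em500-530; %Activity normalised to -TGF-b and +DMSO controls; CRC fit, curve class.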
HT1080-NT tox: kills 2HG-producing HT-1080-NT fibrosarcoma cells; AID 686970; actives 1.6% (n = 360,000); HT-1080-NT fibrosarcoma viability, CellTiter-Glo ATP luminescence, 48 h; Potency, µM (doses to about 46.1 µM), without a hit: top-dose activity, negative = less viability, usual class: cytotoxic;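 note: NT is the 2HG producing partner of a matched IDH1 knockdown line; 0% = DMSO-treated cells and -100% = media-only wells without cells; nearly all actives have a fitted effect of over 55% in size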
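HT-1080-NT; 750 cells/well; 5% FBS RPMI; 48 h compound, 37 degrees C; CellTiter-Glo luminescence; curve fitting and curve-class assignment.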
HepG2 tox: kills HepG2 cells in TGF-b inhibitor counter-screen; actives 0.76% (n = 410,000); HepG2 CAGA-GFP viability, ATP luminescence, 18 h; Potency, µM (titrated, usually from 46.1 µM), without a hit: top-dose activity change, negative = cytotoxicity, usual class: cytotoxic
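CellTiter-Glo luminescence gave cytotoxicity after 18 hours at 37 degrees C. The cells were HepG2 CAGA-GFP in 1% FBS DMEM, stimulated with 500 pg/mL TGF-beta after compound addition. %Activity was normalised to no-cell wells (complete cell-killing) and DMSO (no toxicity), and curves were fitted and classified.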
* = called active by the depositor; i = inactive; ? = inconclusive; nt = no result given; [ ] = another dose, or the depositor's remark. Calls come from the whole dose curve; as a rule, active = well fitted curve in the direction sought with a large enough effect; inconclusive = small, poorly fitted or top-dose-only effect, or another doubt; inactive = no such curve, though single readings can be large; an effect the other way counts as inactive or inconclusive. Potency is the fitted concentration of half-maximal effect.

SMILES	TDP1 cell noCPT	HT1080 IDH1KD tx	TDP1 cell CPT	TGFb inhibitor	HT1080-NT tox	HepG2 tox
Cc1ccc(C(=O)Nc2nc(-c3ccco3)c(-c3ccco3)s2)o1	21µM*	-4%	8.2µM*	-7%	-11%	-7%
Cc1cccc(NC(=O)/C(C#N)=C/c2ccc(Cl)cc2)n1	-16%	10%	-13%	3%	14%	4%
COc1ccc(/C([O-])=C(/C(=S)Nc2ccc(C)c(C)c2)n2c[n+](C)c3ccccc32)cc1OC	?	-1%	29µM*	5%	-4%	-16%
Cn1cccc1C(=O)OCc1cc(-c2ccco2)on1	1%	11%	-18%	-1%	13%	-3%
COc1ccc(-c2cc(-c3ccc(Br)cc3)nc3ncnn23)cc1OC	?	-22%	?	3%	-26%	-17%
Cc1ccc(NC(=O)CNc2ccccc2N2CCCC2=O)cc1S(=O)(=O)N1CCCCC1	15µM*	3%	16µM*	-14%	10%	-20%
O=C(CN1C(=O)CSc2ccc(S(=O)(=O)N3CCOCC3)cc21)NCCCN1CCc2ccccc2C1	?	-19%	-20%	-1%	-10%	-36%
COc1ccc(CNc2ncnc3cc(Cl)ccc23)cc1OC	13µM*	-23%	?	?	-18%	-26%
CCCCOc1ccccc1C(=O)N(Cc1sccc1C)C1CCS(=O)(=O)C1 (stereo unspecified)	21µM*	nt	?	nt	nt	-24%
Cc1ccc(S(=O)(=O)Nc2ccc(C(OC(=O)c3ccccc3[N+](=O)[O-])(C(F)(F)F)C(F)(F)F)cc2)cc1	?	?	?	10µM*	-13%	10µM*
CC(C)c1ccc2oc(=O)cc(CN3CCCCC3)c2c1	23µM*	12%	29µM*	16%	18%	-10%
Cc1onc(-c2ccccc2)c1C(=O)NC1CC1	-9%	5%	7%	-17%	4%	-7%
O=C(Nc1nc(-c2ccc(F)cc2)cs1)c1cccnc1	?	2%	-16%	11%	17%	3%
CCN(C(=O)COC(=O)C12CC3CC(CC(NC(C)=O)(C3)C1)C2)C1CCCCC1	21µM*	10%	?	-3%	8%	1%
Cc1cc(C(=O)N/N=C/c2cc(N=Nc3ccccc3)ccc2O)n[nH]1	6.5µM*	?	5.8µM*	?	?	8%
CCN1CCN(CCCNC(=O)c2cc3c(=O)[nH]c4ccccc4c3s2)CC1	?	?	?	20%	-21%	-26%
O=C(CCN1C(=O)c2ccccc2S1(=O)=O)N1CCN(c2cccc(Cl)c2)CC1	16µM*	-6%	?	-2%	-17%	-10%
CC1Cc2cc(S(=O)(=O)N3CCC(C(=O)NCc4ccco4)CC3)ccc2N1C(=O)C1CCC1 (stereo unspecified)	23µM*	-6%	?	-19%	-20%	-18%
CCC1(C2CCN(Cc3ccccn3)CC2)NC(=O)N(CC2COc3ccccc3O2)C1=O (stereo unspecified)	-7%	nt	-7%[9.04 µM]	nt	nt	nt
O=C1c2ccccc2C(=O)N1C1C(=O)N2CCSC12C(=O)OCc1ccccc1 (stereo unspecified)	-11%	3%	-12%	-2%	-6%	-13%
Cc1ccc(C(=O)CC2(O)C(=O)N(Cc3ccc4c(c3)OCO4)c3ccccc32)cc1 (stereo unspecified)	?	-22%	?	14%	-23%	1%
CN1CCS/C1=C\C=C1/SC(=S)N(CC(=O)O)C1=O	?	1%	9%	68%	16%	-2%
O=C(NCCCN1CCCCC1)c1ccc2c(c1)NC(=O)c1ccccc1S2	?	-8%	-25%	-4%	-20%	-32%
Cc1nc2ccc(S(=O)(=O)N(CC(=O)Nc3cccc(Cl)c3)Cc3ccccc3)cc2s1	16µM*	nt	?	?	nt	-19%
CCCc1nc2cccnc2n1C1CCN(C(=O)CC2NC(=O)c3ccccc32)CC1 (stereo unspecified)	-13%	nt	0%	nt	nt	nt
SMILES	TDP1 cell noCPT	HT1080 IDH1KD tx	TDP1 cell CPT	TGFb inhibitor	HT1080-NT tox	HepG2 tox
COc1ccc(NC(=O)Cn2c(=O)n(Cc3ccc4c(c3)OCO4)c(=O)c3ccc(C(=O)NC4CCCCC4)cc32)cc1	7.3µM*	nt	8.2µM*	8%	nt	-2%
CCOc1cc(CN2CCN(c3ccc(C(C)=O)cc3)CC2)ccc1OC	?	-8%	?	?	-20%	0%
CCCCn1nnnc1C(c1cc2ccccc2o1)N1CCN(c2ccncc2)CC1 (stereo unspecified)	23µM*	?	21µM*	nt	?	nt
Cc1ccc(S(=O)(=O)N2CCOCC2)cc1C(=O)N1CCC(Cc2ccccc2)CC1	15µM*	-3%	?	3%	6%	4%
CCOc1ccc(NC(=O)CSc2nc(C)cc(C)n2)cc1	?	18%	?	2%	-2%	2%
CCC(=O)Nc1nc2ccccc2n1Cc1ccccc1	16µM*	?	15µM*	-21%	?	-1%
Cc1oc2ccc(O)c(CN3CCN(C)CC3)c2c1C(=O)Nc1ccccc1	-9%	nt	-29%	-10%	nt	-16%
NS(=O)(=O)c1ccc(CCNC(=O)Nc2ccc(Cl)c(Cl)c2)cc1	23µM*	?	?	-29%	-23%[9.24 µM]	-16%
COc1ccc(N/N=C/c2c(C(=O)O)ccc3ccccc23)cc1	3.3µM*	?	2.6µM*	2.2µM*	?	-28%
CCOC(=O)c1c(C)oc2ncnc(N3CCN(c4cccc(Cl)c4)CC3)c12	16µM*	nt	?	11µM*	nt	-46%
CCOc1cc(C(=O)N2CC(=O)Nc3ccc(C)cc3C2c2ccccc2)cc(OCC)c1OCC (stereo unspecified)	21µM*	nt	18µM*	10%	nt	0%
CCOC(=O)c1cc2c(c(-c3ccccc3)n1)[C@@H](CCO)N(S(=O)(=O)C(C)(C)C)C2	-8%	-1%	4%	-9%	2%	-32%
COc1cc(C=O)c(Br)cc1OCC(=O)NCCc1ccccc1	18µM*	?	?	?	-23%	-8%
CCc1ccc(OCC(=O)NC(C)(C)C)cc1	-1%	12%	-8%	4%	2%	-25%

High-throughput results deposited in PubChem BioAssay by National Center for Advancing Translational Sciences (NCATS).
